Results on 31 molecules are retold here after publication PMC9911399, “Two distinct binding modes provide the RNA-binding protein RbFox with extraordinary sequence specificity”.

Substitutions are numbered along the chain they refer to; changes in the protein carry UniProt numbers. The full ranking holds about 16,000 sequences; the median of “ka relative to ugcaugu” is about 0.0091, and the highest 2% start at about 0.032. This is one part of a sample in which the highest values are shown more often than they occur.

The labels stand for the following.
T1: RBFOX1 RRM (Homo sapiens, UniProt Q9NWB1 109-208)
T1 sequence: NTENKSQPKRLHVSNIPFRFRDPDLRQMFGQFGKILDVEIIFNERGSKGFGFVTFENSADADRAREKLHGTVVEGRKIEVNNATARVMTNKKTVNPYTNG

B1: AGCUCAC (DNA:RNA)
RNA: GGGAGACCGGAAUUCAGAUUGUCCAGCUCACUUAAAUCCCGUCGUAGCCACCA
DNA 1: CAATCTGAATTCCGGTCTCCC
DNA 2: TGGTGGCTACGACGGGATT
B2: ACUGACU (DNA:RNA)
RNA: B1 RNA with G26C, C27U, U28G, C29A, A30C, C31U
DNA 1: CAATCTGAATTCCGGTCTCCC
DNA 2: TGGTGGCTACGACGGGATT
B3: UAAAUCG (DNA:RNA)
RNA: GGGAGACCGGAAUUCAGAUUGUCCUAAAUCGUUAAAUCCCGUCGUAGCCACCA
DNA 1: CAATCTGAATTCCGGTCTCCC
DNA 2: TGGTGGCTACGACGGGATT
B4: GAAAAGU (DNA:RNA)
RNA: B3 RNA with U25G, U29A, C30G, G31U
DNA 1: CAATCTGAATTCCGGTCTCCC
DNA 2: TGGTGGCTACGACGGGATT
B5: AGAAACC (DNA:RNA)
RNA: B1 RNA with C27A, U28A, C29A, A30C
DNA 1: CAATCTGAATTCCGGTCTCCC
DNA 2: TGGTGGCTACGACGGGATT
B6: CUCAAUG (DNA:RNA)
RNA: B3 RNA with U25C, A26U, A27C, U29A, C30U
DNA 1: CAATCTGAATTCCGGTCTCCC
DNA 2: TGGTGGCTACGACGGGATT
B7: CGCGAUA (DNA:RNA)
RNA: B1 RNA with A25C, U28G, C29A, A30U, C31A
DNA 1: CAATCTGAATTCCGGTCTCCC
DNA 2: TGGTGGCTACGACGGGATT
B8: ACCAGGG (DNA:RNA)
RNA: B1 RNA with G26C, U28A, C29G, A30G, C31G
DNA 1: CAATCTGAATTCCGGTCTCCC
DNA 2: TGGTGGCTACGACGGGATT
B9: GUCCCCC (DNA:RNA)
RNA: B1 RNA with A25G, G26U, U28C, A30C
DNA 1: CAATCTGAATTCCGGTCTCCC
DNA 2: TGGTGGCTACGACGGGATT
B10: ACUCCAA (DNA:RNA)
RNA: B1 RNA with G26C, C27U, U28C, C31A
DNA 1: CAATCTGAATTCCGGTCTCCC
DNA 2: TGGTGGCTACGACGGGATT
B11: ACCAGAU (DNA:RNA)
RNA: B1 RNA with G26C, U28A, C29G, C31U
DNA 1: CAATCTGAATTCCGGTCTCCC
DNA 2: TGGTGGCTACGACGGGATT
B12: AAGCGUC (DNA:RNA)
RNA: B1 RNA with G26A, C27G, U28C, C29G, A30U
DNA 1: CAATCTGAATTCCGGTCTCCC
DNA 2: TGGTGGCTACGACGGGATT
B13: CAUGGGA (DNA:RNA)
RNA: B3 RNA with U25C, A27U, A28G, U29G, C30G, G31A
DNA 1: CAATCTGAATTCCGGTCTCCC
DNA 2: TGGTGGCTACGACGGGATT
B14: GUCGGCC (DNA:RNA)
RNA: B1 RNA with A25G, G26U, U28G, C29G, A30C
DNA 1: CAATCTGAATTCCGGTCTCCC
DNA 2: TGGTGGCTACGACGGGATT
B15: UUGGUCG (DNA:RNA)
RNA: B3 RNA with A26U, A27G, A28G
DNA 1: CAATCTGAATTCCGGTCTCCC
DNA 2: TGGTGGCTACGACGGGATT
B16: UUGUUCG (DNA:RNA)
RNA: B3 RNA with A26U, A27G, A28U
DNA 1: CAATCTGAATTCCGGTCTCCC
DNA 2: TGGTGGCTACGACGGGATT
B17: UUGUCCG (DNA:RNA)
RNA: B3 RNA with A26U, A27G, A28U, U29C
DNA 1: CAATCTGAATTCCGGTCTCCC
DNA 2: TGGTGGCTACGACGGGATT
B18: UUGGUCC (DNA:RNA)
RNA: B3 RNA with A26U, A27G, A28G, G31C
DNA 1: CAATCTGAATTCCGGTCTCCC
DNA 2: TGGTGGCTACGACGGGATT
B19: UUGUUGG (DNA:RNA)
RNA: B3 RNA with A26U, A27G, A28U, C30G
DNA 1: CAATCTGAATTCCGGTCTCCC
DNA 2: TGGTGGCTACGACGGGATT
B20: GGCCUUG (DNA:RNA)
RNA: B1 RNA with A25G, U28C, C29U, A30U, C31G
DNA 1: CAATCTGAATTCCGGTCTCCC
DNA 2: TGGTGGCTACGACGGGATT
B21: GGCGGCC (DNA:RNA)
RNA: B1 RNA with A25G, U28G, C29G, A30C
DNA 1: CAATCTGAATTCCGGTCTCCC
DNA 2: TGGTGGCTACGACGGGATT
B22: GUGGUCC (DNA:RNA)
RNA: B3 RNA with U25G, A26U, A27G, A28G, G31C
DNA 1: CAATCTGAATTCCGGTCTCCC
DNA 2: TGGTGGCTACGACGGGATT
B23: UCCUUGG (DNA:RNA)
RNA: B3 RNA with A26C, A27C, A28U, C30G
DNA 1: CAATCTGAATTCCGGTCTCCC
DNA 2: TGGTGGCTACGACGGGATT
B24: GUCCUUG (DNA:RNA)
RNA: B3 RNA with U25G, A26U, A27C, A28C, C30U
DNA 1: CAATCTGAATTCCGGTCTCCC
DNA 2: TGGTGGCTACGACGGGATT
B25: UUGGUUG (DNA:RNA)
RNA: B3 RNA with A26U, A27G, A28G, C30U
DNA 1: CAATCTGAATTCCGGTCTCCC
DNA 2: TGGTGGCTACGACGGGATT
B26: GACUGGA (DNA:RNA)
RNA: B1 RNA with A25G, G26A, C29G, A30G, C31A
DNA 1: CAATCTGAATTCCGGTCTCCC
DNA 2: TGGTGGCTACGACGGGATT
B27: AUGUUUG (DNA:RNA)
RNA: B1 RNA with G26U, C27G, C29U, A30U, C31G
DNA 1: CAATCTGAATTCCGGTCTCCC
DNA 2: TGGTGGCTACGACGGGATT
B28: AUCAGUG (DNA:RNA)
RNA: B1 RNA with G26U, U28A, C29G, A30U, C31G
DNA 1: CAATCTGAATTCCGGTCTCCC
DNA 2: TGGTGGCTACGACGGGATT
B29: AGUUGGA (DNA:RNA)
RNA: B1 RNA with C27U, C29G, A30G, C31A
DNA 1: CAATCTGAATTCCGGTCTCCC
DNA 2: TGGTGGCTACGACGGGATT
B30: ACGCCGG (DNA:RNA)
RNA: B1 RNA with G26C, C27G, U28C, A30G, C31G
DNA 1: CAATCTGAATTCCGGTCTCCC
DNA 2: TGGTGGCTACGACGGGATT
B31: GAGGGUG (DNA:RNA)
RNA: B3 RNA with U25G, A27G, A28G, U29G, C30U
DNA 1: CAATCTGAATTCCGGTCTCCC
DNA 2: TGGTGGCTACGACGGGATT

In the assay the target is T1, RBFOX1 RRM. The assay is described as follows: EMSA; HiTS-Eq, 1 nM pool, 10 min; buffer printed only for the single-RNA assays: 10 mM Tris pH 7.5, 150 mM NaCl, 3.4 mM EDTA, 0.001% NP-40, 30 C. As to conditions: tags: His6 N-terminal (pET28a); label: 5' 32P. Put shortly:
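A pool of RNA with 7 randomized nucleotides, 5′-radiolabelled and with DNA-annealed flanks, was equilibrated at 1 nM for 10 min in 50 µL with purified RbFox RRM, wild type or mutant, across increasing protein concentrations. Free RNA was separated by 8% native PAGE, excised, reverse-transcribed, barcoded by PCR and sequenced. Relative association constants were obtained from read-count changes of each RNA species versus the control reaction and normalised to the cognate motif.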
On to B1, for which the binding signal is 0.00457 KA relative to UGCAUGU.

Regarding B2, the binding signal was 0.00677 KA relative to UGCAUGU.

For B3, the binding signal is 0.00678 KA relative to UGCAUGU.

For the molecule B4, the binding signal is 0.00662 KA relative to UGCAUGU.

B5: the binding signal is 0.00391 KA relative to UGCAUGU.

In the case of B6, the binding signal was 0.00378 KA relative to UGCAUGU.

On to B7, for which the binding signal is 0.00807 KA relative to UGCAUGU.

With B8, the binding signal was 0.00782 KA relative to UGCAUGU.

For the molecule B9, the binding signal is 0.0163 KA relative to UGCAUGU.

Regarding B10, the binding signal is 0.000959 KA relative to UGCAUGU.

Take B11: the binding signal was 0.00102 KA relative to UGCAUGU.

For B12, the binding signal was 0.00965 KA relative to UGCAUGU.

As to B13, the binding signal was 0.00261 KA relative to UGCAUGU.

Take B14: the binding signal was 0.0169 KA relative to UGCAUGU.

For the molecule B15, the binding signal was 0.0376 KA relative to UGCAUGU.

For B16, the binding signal is 0.0364 KA relative to UGCAUGU.

Consider B17, for which the binding signal is 0.0163 KA relative to UGCAUGU.

As to B18, the binding signal was 0.0262 KA relative to UGCAUGU.

With B19, the binding signal is 0.0248 KA relative to UGCAUGU.

For B20, the binding signal was 0.0328 KA relative to UGCAUGU.

On to B21, for which the binding signal was 0.0183 KA relative to UGCAUGU.

For the molecule B22, the binding signal is 0.0226 KA relative to UGCAUGU.

Regarding B23, the binding signal was 0.0132 KA relative to UGCAUGU.

In the case of B24, the binding signal was 0.0114 KA relative to UGCAUGU.

For the molecule B25, the binding signal is 0.0398 KA relative to UGCAUGU.

In the case of B26, the binding signal was 0.0138 KA relative to UGCAUGU.

For B27, the binding signal was 0.0211 KA relative to UGCAUGU.

Turning to B28, the binding signal was 0.00865 KA relative to UGCAUGU.

Regarding B29, the binding signal was 0.00398 KA relative to UGCAUGU.

For the molecule B30, the binding signal is 0.00777 KA relative to UGCAUGU.

In the case of B31, the binding signal is 0.0242 KA relative to UGCAUGU.
